Measurements from PubChem BioAssay (EPA / NIEHS).
“And” between values parts separate entries of the source, which are not always exact repeats. Equal values may be shown once. More than one record can exist for a structure, and the calls need not agree. The source made the active and inactive calls. How the source made its calls: active means hit-call score of the fitted dose curve at least 0.9, where 1 is the maximum; inactive means score below 0.9.

Columns and labels:
[1] = ATG_GLI_CIS: Attagene CIS-FACTORIAL HepG2 Assay for human Zinc Finger Protein GLI1 (AID 2282945); conditions: HepG2, Attagene cis-factorial reporter mRNA, GLI element; actives raise or lower the signal
How it was run: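 Bidirectional curve fits relative to DMSO, using reporter mRNA levels from RT-PCR plus capillary electrophoresis. Cells were HepG2 transiently carrying cis-regulated reporter constructs, harvested 24 h after dosing.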

[2] = target: Bile acid receptor (Homo sapiens) (UniProt Q96RI1); test: ATG_IR1_CIS: Attagene CIS-FACTORIAL HepG2 Assay for human Nuclear Receptor Subfamily 1 Group H Member 4 (NR1H4), IR1 submotif (AID 2282946); conditions: IR1 reporter transcription, actives raise or lower the signal
How it was run: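 Cells (human HepG2) carry transiently transfected cis-promoter reporter transcription units. Compounds are incubated 24 h, total RNA is reverse-transcribed and amplified, and labelled fragments are resolved by capillary electrophoresis. Curves use DMSO as baseline.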

[3] = ATG_GRE_CIS: Attagene CIS-FACTORIAL HepG2 Assay for human Glucocorticoid Response Elements (GRE) (AID 2282947); conditions: HepG2 GRE cis-reporter, Attagene multiplex mRNA; actives raise or lower the signal
How it was run: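 Transient MRTU transfection of human HepG2 liver cells; cis-regulated reporters report endogenous factors. 24 h dosing → RNA isolation → RT-PCR → 6-FAM primer extension → HpaI cut → CE fragment analysis. Bidirectional fit, DMSO negative control.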

[4] = ATG_ISRE_CIS: Attagene CIS-FACTORIAL HepG2 Assay for human Interferon Regulatory Factor 1 (IRF1) binding to an Interferon-Stimulated Response Element (ISRE) (AID 2282948); conditions: HepG2 ISRE cis-reporter (Attagene), mRNA transcription readout; actives raise or lower the signal
How it was run: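 Transfected HepG2 (multiple reporter transcription units, cis elements) dosed 24 h. RNA → oligo(dT) RT → PCR → 6-FAM primer extension → HpaI → CE. DMSO = negative control/baseline.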

[5] = ATG_M_32_CIS: Attagene CIS-FACTORIAL HepG2 Assay for M32 Transcription Factor (Internal Marker) (AID 2282949); conditions: HepG2 Attagene cis-factorial M32 reporter, mRNA; actives raise or lower the signal;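 further: background control marker of the multiplexed CIS panel rather than a real target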
How it was run: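 Fluorescent capillary electrophoresis peaks of HpaI-digested, FAM-labelled RT-PCR reporter products give the signal. Source: transiently transfected human liver HepG2 cells, 24 h after chemical dosing; bidirectional fitting against DMSO.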

[6] = ATG_M_06_CIS: Attagene CIS-FACTORIAL HepG2 Assay for M06 Transcription Factor (Internal Marker) (AID 2282950); conditions: HepG2 Attagene CIS-FACTORIAL M06 internal marker reporter; actives raise or lower the signal
How it was run: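 Steps: transfect HepG2 with multiplexed cis-element reporter constructs; dose chemical 24 h; extract RNA with DNase treatment; reverse-transcribe, PCR-amplify, 6-FAM label, HpaI digest; separate fragments by capillary electrophoresis. Activity fitted both directions versus DMSO.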

[7] = target: Hypoxia-inducible factor 1-alpha (Homo sapiens) (UniProt Q16665); test: ATG_HIF1a_CIS: Attagene CIS-FACTORIAL HepG2 Assay for human Hypoxia Inducible Factor 1 (HIF1A) (AID 2282951); conditions: HepG2 Attagene cis-factorial HIF1a reporter transcription; actives raise or lower the signal
How it was run: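 Cis-element reporter constructs were transiently transfected into HepG2 cells, which were treated for 24 h; reporter RNA was reverse-transcribed, amplified, labelled and resolved by capillary electrophoresis.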

[8] = target: Hepatocyte nuclear factor 6 (Homo sapiens) (UniProt Q9UBC0); test: ATG_HNF6_CIS: Attagene CIS-FACTORIAL HepG2 Assay for human Hepatocyte Nuclear Factor 6 (HNF6) (AID 2282952); conditions: HepG2 Attagene cis-factorial HNF6 reporter transcription; actives raise or lower the signal
How it was run: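 Cells are HepG2 carrying transiently transfected cis-promoter reporter units. Treatment lasts 24 h, after which reporter transcripts are reverse-transcribed, amplified, FAM-labelled and sized by capillary electrophoresis. DMSO serves as baseline.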

[9] = target: Heat shock factor protein 1 (Homo sapiens) (UniProt Q00613); test: ATG_HSE_CIS: Attagene CIS-FACTORIAL HepG2 Assay for human Heat Shock Transcription Factor 1 (HSE) (AID 2282953); conditions: HepG2 HSE cis-reporter, Attagene RNA transcription; actives raise or lower the signal
How it was run: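 Cells were transfected with cis-element-driven reporter constructs, dosed for 24 h, then total RNA was reverse-transcribed and reporter cDNA amplified, FAM-labelled and digested with HpaI. Fragments were resolved by capillary electrophoresis; gain or loss was fitted against DMSO.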

[10] = ATG_MRE_CIS: Attagene CIS-FACTORIAL HepG2 Assay for human Metal Responsive Element (MRE) (AID 2282954); conditions: HepG2 MRE cis-reporter transcription, Attagene multiplex; actives raise or lower the signal
How it was run: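 Transient MRTU transfection of HepG2 (FuGene 6); 24 h dosing; total RNA → oligo(dT) RT, PCR, 6-FAM primer extension, HpaI cut, CE. Bidirectional fit vs DMSO.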

Chain of Hepatocyte nuclear factor 6 (Homo sapiens) (Q9UBC0 whole entry, looked up): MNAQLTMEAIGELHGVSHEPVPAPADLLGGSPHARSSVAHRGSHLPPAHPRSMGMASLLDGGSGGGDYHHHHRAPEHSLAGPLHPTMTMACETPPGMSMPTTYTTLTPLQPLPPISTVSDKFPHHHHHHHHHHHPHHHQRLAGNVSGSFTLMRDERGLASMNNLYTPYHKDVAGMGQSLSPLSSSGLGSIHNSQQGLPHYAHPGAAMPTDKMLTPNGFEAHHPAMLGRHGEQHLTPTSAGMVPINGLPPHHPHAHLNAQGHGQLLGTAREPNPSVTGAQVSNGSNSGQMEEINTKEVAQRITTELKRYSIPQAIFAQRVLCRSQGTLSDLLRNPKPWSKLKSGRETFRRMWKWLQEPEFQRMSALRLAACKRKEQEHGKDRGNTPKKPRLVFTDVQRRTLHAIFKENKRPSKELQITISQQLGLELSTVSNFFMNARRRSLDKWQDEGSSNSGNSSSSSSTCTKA
Chain of Bile acid receptor (Homo sapiens) (Q96RI1 whole entry, looked up, the tested form may be a part): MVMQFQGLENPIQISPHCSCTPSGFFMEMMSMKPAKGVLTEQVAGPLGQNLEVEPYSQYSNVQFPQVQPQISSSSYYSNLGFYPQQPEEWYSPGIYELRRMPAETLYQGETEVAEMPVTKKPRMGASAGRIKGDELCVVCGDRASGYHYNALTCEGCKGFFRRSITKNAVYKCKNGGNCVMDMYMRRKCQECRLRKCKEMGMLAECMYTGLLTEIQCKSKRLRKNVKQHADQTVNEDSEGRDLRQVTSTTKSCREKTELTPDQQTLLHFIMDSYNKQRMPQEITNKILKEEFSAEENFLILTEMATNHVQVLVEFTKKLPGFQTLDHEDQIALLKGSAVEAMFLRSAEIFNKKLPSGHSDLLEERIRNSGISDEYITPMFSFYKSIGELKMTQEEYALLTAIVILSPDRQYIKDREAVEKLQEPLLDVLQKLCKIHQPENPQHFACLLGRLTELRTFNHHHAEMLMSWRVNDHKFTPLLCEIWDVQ
Chain of Hypoxia-inducible factor 1-alpha (Homo sapiens) (Q16665 whole entry, looked up): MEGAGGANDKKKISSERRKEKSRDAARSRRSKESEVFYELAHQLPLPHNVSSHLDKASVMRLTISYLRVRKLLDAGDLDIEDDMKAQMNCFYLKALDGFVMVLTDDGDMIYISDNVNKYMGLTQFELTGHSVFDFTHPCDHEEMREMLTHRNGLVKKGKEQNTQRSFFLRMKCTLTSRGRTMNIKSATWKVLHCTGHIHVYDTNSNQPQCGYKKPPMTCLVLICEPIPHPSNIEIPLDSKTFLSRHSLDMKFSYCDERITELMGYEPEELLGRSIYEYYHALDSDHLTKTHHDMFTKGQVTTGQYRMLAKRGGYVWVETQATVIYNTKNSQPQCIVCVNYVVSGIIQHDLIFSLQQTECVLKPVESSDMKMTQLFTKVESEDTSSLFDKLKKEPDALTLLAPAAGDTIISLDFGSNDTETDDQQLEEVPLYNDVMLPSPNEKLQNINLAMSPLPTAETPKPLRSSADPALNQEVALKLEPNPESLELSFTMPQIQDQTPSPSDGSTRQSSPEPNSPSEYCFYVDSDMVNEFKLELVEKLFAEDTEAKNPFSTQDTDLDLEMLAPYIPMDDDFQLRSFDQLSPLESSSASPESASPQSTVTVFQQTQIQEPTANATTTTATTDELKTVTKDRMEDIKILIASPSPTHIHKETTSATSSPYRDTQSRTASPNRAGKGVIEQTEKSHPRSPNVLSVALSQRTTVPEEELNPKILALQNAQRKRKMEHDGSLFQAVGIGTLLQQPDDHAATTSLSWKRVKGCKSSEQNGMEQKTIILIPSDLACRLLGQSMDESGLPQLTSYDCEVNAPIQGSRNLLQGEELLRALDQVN
Chain of Heat shock factor protein 1 (Homo sapiens) (Q00613 whole entry, looked up, the tested form may be a part): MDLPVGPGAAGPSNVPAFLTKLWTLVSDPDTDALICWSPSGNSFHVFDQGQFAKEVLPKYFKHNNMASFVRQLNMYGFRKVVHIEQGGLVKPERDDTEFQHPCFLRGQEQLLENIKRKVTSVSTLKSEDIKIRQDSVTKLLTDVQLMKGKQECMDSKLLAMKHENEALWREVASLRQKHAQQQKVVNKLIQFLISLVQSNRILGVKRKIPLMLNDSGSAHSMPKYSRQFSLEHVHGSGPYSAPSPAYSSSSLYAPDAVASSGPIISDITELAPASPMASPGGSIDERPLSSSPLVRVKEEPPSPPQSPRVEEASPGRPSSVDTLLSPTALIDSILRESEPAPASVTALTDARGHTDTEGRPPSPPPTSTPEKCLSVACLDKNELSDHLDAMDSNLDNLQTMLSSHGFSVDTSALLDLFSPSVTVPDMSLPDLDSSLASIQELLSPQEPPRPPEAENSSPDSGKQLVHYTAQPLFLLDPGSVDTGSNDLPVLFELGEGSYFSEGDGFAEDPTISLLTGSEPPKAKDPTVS

SMILES	outcome [1]	AC50 [2]	outcome [3]	AC50 [4]	outcome [4]	outcome [5]	outcome [6]	AC50 [7]	outcome [7]	outcome [8]	outcome [9]	AC50 [10]	outcome [2]	outcome [10]	AC50 [1]	AC50 [3]	AC50 [5]	AC50 [9]
CC(C)(C)c1cc(C(C)(C)C)c(O)c(C(C)(C)C)c1	inactive	698 nM (active) and 2.29 µM (active)	inactive	138 µM (active)	inactive	inactive	inactive	100 µM (active)	inactive	inactive	inactive	100 µM (active) and 36.8 µM (active)	–	–	–	–	–	–
CCCCCCCCOC(=O)CCCCCCCCC(=O)OCCCCCCCC	inactive	–	inactive	–	inactive	inactive	inactive	–	inactive	inactive	inactive	–	inactive	inactive	–	–	–	–
CCCCCCCCCCCCCC[N+](C)(C)C	inactive	9.85 µM (active)	inactive	–	inactive	inactive	inactive	–	inactive	inactive	–	8.9 µM (active)	inactive	inactive	–	–	–	–
O=c1c(-c2ccc(O)cc2)coc2cc(O)ccc12	inactive	52.6 µM (active) and 100 µM (active)	inactive	–	inactive	inactive	inactive	–	–	inactive	–	–	inactive	inactive	–	–	–	–
CC#C[C@]1(O)CC[C@H]2[C@@H]3CCC4=CC(=O)CCC4=C3[C@@H](c3ccc(N(C)C)cc3)C[C@@]21C	inactive	8.96 µM (active) and 9.17 µM (active) and 10.6 µM (active)	inactive	–	–	inactive	inactive	8.4 µM (active) [middle of 4 runs]	–	inactive	–	21.3 µM (active) [middle of 4 runs]	inactive	–	100 µM (active) and 134 µM (active)	26.7 µM (active)	–	–
CCCCCCC(=O)O	inactive	–	inactive	–	inactive	inactive	inactive	–	inactive	inactive	–	–	inactive	inactive	–	–	–	–
NC(=O)N1C(=O)C(C(=O)c2cc(Cl)cs2)c2cc(F)c(Cl)cc21 (configuration not stated)	inactive	–	inactive	–	inactive	inactive	inactive	6.79 µM (active)	–	inactive	–	14.9 µM (active)	inactive	–	–	–	–	–
Nc1cccc2c(N)cccc12	inactive	–	inactive	–	inactive	inactive	inactive	–	inactive	inactive	inactive	–	inactive	inactive	–	–	–	–
Cc1cc(C)c(O)c(C)c1	inactive	–	inactive	–	inactive	inactive	inactive	–	inactive	inactive	inactive	–	inactive	inactive	–	–	–	–
CC(=O)CC(C)(C)O	inactive	–	inactive	–	inactive	inactive	inactive	–	inactive	inactive	inactive	–	inactive	inactive	–	–	–	–
C=C(C)C(=O)OCCC(F)(F)C(F)(F)C(F)(F)C(F)(F)C(F)(F)C(F)(F)F	inactive	–	inactive	–	inactive	inactive	inactive	–	inactive	inactive	inactive	–	inactive	inactive	–	–	–	–
OCCC(F)(F)C(F)(F)C(F)(F)C(F)(F)C(F)(F)C(F)(F)F	inactive	187 µM (active)	inactive	100 µM (active)	inactive	inactive	inactive	–	inactive	inactive	inactive	147 µM (active)	inactive	inactive	–	133 µM (active)	100 µM (active)	100 µM (active)
CCCCC[C@H](O)CC(=O)CCc1ccc(O)c(OC)c1	inactive	149 µM (active)	inactive	–	inactive	inactive	inactive	–	inactive	inactive	inactive	–	–	inactive	–	–	–	–
COCC(C)OCC(C)O (configuration not stated)	inactive	–	inactive	–	inactive	inactive	inactive	–	inactive	inactive	inactive	–	inactive	inactive	–	–	–	–
COC(=O)CCCCC(=O)OC	inactive	–	inactive	–	inactive	inactive	inactive	–	inactive	inactive	inactive	–	inactive	inactive	–	–	–	–
COc1ccc([N+](=O)[O-])cc1N	inactive	–	inactive	–	inactive	inactive	inactive	–	inactive	inactive	inactive	–	inactive	inactive	–	–	–	–
